In the library only some 1.2% were active in any assay of this set; here they are far more common.
PLCb3 inh – inhibitors of human phospholipase C beta3 | inhibition, % at 12.2 µM | hit rate 0.18% among 370,000 | Purified PLC-beta3, fluorogenic substrate, fluorescence | Q01970 | AID 720704; in the data active = inhibition above about 11%;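 note: 0% = median of compound wells on plate and 100% = full blocker control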
NPR2 activator – GC-B (human) receptor activation; HEK293-GC-B cells, CNP EC30, cGMP TR-FRET; 0% at EC30 CNP, 100% saturating CNP; P20594; AID 1920062; activation, % at 10 µM; hit rate 0.11% among 370,000;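 active = activation at 10 µM reaching about 35% in either raw or pattern-adjusted values, limit read from the data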
Target sequence (P20594 whole entry, looked up): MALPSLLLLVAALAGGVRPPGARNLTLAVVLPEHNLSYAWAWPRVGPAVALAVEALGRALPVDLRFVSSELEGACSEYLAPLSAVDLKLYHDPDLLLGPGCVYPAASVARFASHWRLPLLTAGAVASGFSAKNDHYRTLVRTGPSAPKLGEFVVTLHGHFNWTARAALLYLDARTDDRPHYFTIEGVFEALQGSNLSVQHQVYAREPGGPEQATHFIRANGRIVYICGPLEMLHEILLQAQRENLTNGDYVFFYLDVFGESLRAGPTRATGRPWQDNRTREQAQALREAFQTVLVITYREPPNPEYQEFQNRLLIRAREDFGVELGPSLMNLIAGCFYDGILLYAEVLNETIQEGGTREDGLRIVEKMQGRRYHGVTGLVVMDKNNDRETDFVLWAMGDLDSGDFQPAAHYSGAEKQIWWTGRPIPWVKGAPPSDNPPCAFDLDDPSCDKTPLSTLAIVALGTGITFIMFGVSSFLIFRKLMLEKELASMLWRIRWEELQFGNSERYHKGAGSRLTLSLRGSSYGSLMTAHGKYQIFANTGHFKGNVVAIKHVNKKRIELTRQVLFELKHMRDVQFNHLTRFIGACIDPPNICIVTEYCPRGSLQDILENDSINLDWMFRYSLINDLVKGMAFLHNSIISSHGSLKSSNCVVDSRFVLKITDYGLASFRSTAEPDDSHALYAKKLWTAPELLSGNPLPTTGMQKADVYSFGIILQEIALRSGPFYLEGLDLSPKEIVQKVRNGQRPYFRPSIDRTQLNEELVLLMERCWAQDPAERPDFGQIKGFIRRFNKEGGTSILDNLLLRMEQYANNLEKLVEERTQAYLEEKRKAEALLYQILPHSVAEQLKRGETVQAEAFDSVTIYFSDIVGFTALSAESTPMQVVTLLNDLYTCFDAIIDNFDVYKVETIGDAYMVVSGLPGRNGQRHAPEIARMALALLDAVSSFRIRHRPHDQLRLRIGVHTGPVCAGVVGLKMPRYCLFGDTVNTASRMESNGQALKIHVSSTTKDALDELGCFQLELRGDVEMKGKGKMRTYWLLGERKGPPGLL
PLC-gamma1 inh – inhibitors of human phospholipase C gamma1; AID 720700; hit rate 0.84% among 370,000; inhibition, % at 12.2 µM; P19174; purified PLC-gamma1, fluorogenic substrate, fluorescence
GC-A act – GC-A (human) enzyme activation; P16066; HEK293 GC-A cells, cGMP TR-FRET, EC30 ANP; 0% at EC30 ANP, 100% saturating ANP; activation, % at 10 µM; hit rate 0.14% among 370,000; in the data active = activation above about 40%
PLCgamma1 ctr – PLC-gamma1 inhibition, counter-screen for PLC-beta3 hits; shares compounds with PLC-gamma1 inh; purified PLC-gamma1, fluorogenic substrate, fluorescence; inhibition, % at 12.3 µM; hit rate 3.1% among 3,300
PLCb3 confirm – human PLC-beta3 inhibition, confirmation. shares compounds with PLC-gamma1 inh. inhibition, % at 12.3 µM. hit rate 1% among 3,300. purified PLC-beta3, fluorogenic substrate fluorescence; in the data active = inhibition above about 11%
Numbers without * were called inactive; i = inactive; / = no result given. Cut-off read from the data, not from the text of the source, unless noted: active = inhibition above about 9.5%; inactive = the rest.

SMILES | PLCb3 inh | NPR2 activator | PLC-gamma1 inh | GC-A act | PLCgamma1 ctr | PLCb3 confirm
Cc1ccccc1Cn1nc(C)c(NC(=O)C2c3ccccc3Oc3ccccc32)c1C | 4 | -1 | 0 | -2 | / | /
O=C1C(=O)c2cccnc2-c2ncccc21 | 9 | 12 | 53* | 20 | 51* | 8
O=C1CSc2ccccc2N1 | 5 | 4 | 11* | 1 | -1 | -1
Cc1ccc2nc(NC(=O)CN3C(=O)NC4(CCCCC4)C3=O)sc2c1 | 0 | -5 | 12* | 1 | 0 | 1
Cc1ccc(C(=O)Oc2csc(=S)n2C(=O)c2ccc(C)cc2)cc1 | -6 | 1 | -2 | 3 | / | /
COc1ccc(S[C@]2(C(=O)N3CCOCC3)CC(=O)N(C(=O)CCc3ccccc3)[C@@H]2c2ccc(OC)cc2)cc1 | 1 | 3 | 1 | 1 | / | /
O=C(OCC(=O)C12CC3CC(CC(C3)C1)C2)c1ccc(O)cc1O | 3 | -2 | 10* | -1 | 2 | 3
CC(C)N(CCO)C(=O)CCc1nnc(Cc2cccc(C(F)(F)F)c2)o1 | -2 | 3 | 9.7* | 3 | -1 | 1
O=C(N1CCOCC1)N1CCN(Cc2ccccc2)CC1 | 4 | 3 | 10* | 2 | 6 | -12
Cc1noc(C)c1S(=O)(=O)Nc1ccc2c(c1)C(=O)N([C@H](C)CO)C[C@H](C)[C@@H](CN(C)C(=O)NC(C)C)O2 | 0 | 6 | 2 | 5 | / | /
Cc1cc(C)n(CC(=O)NNC(=O)C2CC(=O)N(Cc3ccccc3Cl)C2)n1 (stereo not drawn) | 0 | -3 | 12* | -2 | -4 | 1
O=C(CC(=O)NN=C1CCCCCC1)NCc1cccnc1 | 6 | 3 | 10* | 6 | 1 | 1
O=C(c1ccc(CS(=O)Cc2ccc(Cl)cc2)o1)N1CCN(c2ccc(F)cc2)CC1 (stereo not drawn) | -4 | -5 | 9.5* | -2 | -2 | -2
Cc1ccc(Cl)c(OCC(=O)Nc2ccc3c(c2)OCCO3)c1 | 1 | 0 | 4 | 6 | / | /
Cc1c(C(=O)N2c3ccccc3Sc3ccccc32)cccc1[N+](=O)[O-] | 3 | -2 | 1 | -10 | / | /
C=CC1=CCN(S(=O)(=O)C(C)(C)C)[C@H]1CCO | -1 | 0 | 0 | 5 | / | /
C[C@]12CCC(O)CC1=CCC1C2CC[C@]2(C)/C(=N\NC(N)=S)CCC12 (stereo partly drawn) | -3 | -2 | 12* | -10 | -3 | -1
Cc1cc(C(=O)OCC(=O)Nc2c(Cl)cccc2C(F)(F)F)c(C)o1 | -6 | 2 | -2 | -2 | / | /
O=C(c1ccncc1)N1CCN(c2ccc(F)cc2)CC1 | -1 | 2 | 2 | 1 | / | /
CN(C)Cc1c(C(=O)N/N=C/C=C/c2ccccc2)nnn1-c1nonc1N | -4 | 5 | -1 | -2 | / | /
COc1ccc(F)cc1S(=O)(=O)N1CCCN(S(=O)(=O)c2cc(F)ccc2OC)CC1 | 5 | 2 | 4 | -1 | / | /
CCn1nc(C(=O)N[C@@H](CCSC)c2nc3ccccc3[nH]2)c2ccccc2c1=O | -1 | -3 | 0 | 0 | / | /
OCc1nc2ccccc2n1Cc1ccc(Cl)cc1 | 1 | -2 | 10* | 8 | -10 | -5
Cc1ccc2c(c1)c(N=Nc1cccc(C(=O)O)c1)c(O)n2C | 1 | 2 | 13* | 17 | -8 | -8
COc1cccc(NC(=O)CN(c2ccc(C)cc2)S(=O)(=O)c2c(C)nn(C)c2C)c1 | 12* | -4 | 2 | 4 | -2 | 2
SMILES | PLCb3 inh | NPR2 activator | PLC-gamma1 inh | GC-A act | PLCgamma1 ctr | PLCb3 confirm
Clc1cccc(Cl)c1OCCCCN1CCCCC1 | -3 | 3 | 12* | -4 | 2 | 0
CCCCNC(=O)C[C@@H]1C[C@@]2(C(=O)OC)CCCCC=C2N(Cc2cccc3ccccc23)C1=O | -2 | 1 | 11* | -5 | -1 | 4
CNc1nc2c(c(=O)[nH]c(=O)n2C)n1CCCc1ccccc1 | -5 | 2 | 1 | -2 | / | /
CCn1c(SCC(=O)Nc2cccc(NC(C)=O)c2)nc2c([nH]c3ccccc32)c1=O | -4 | -1 | 1 | 1 | / | /
CSCC[C@H](NC(=O)c1nn(C)c(=O)c2ccccc12)c1nc2ccccc2[nH]1 | 1 | -1 | 13* | -2 | -9 | -6
CCC(NC(=O)NC1CCCCC1)c1ccccc1 (stereo not drawn) | 12* | -2 | 9.5* | 1 | -4 | 0
CCc1nc2ccc(C(=O)NCCOc3ccc(OC)cc3)cn2c1N(C)Cc1cccs1 | -9 | 2 | -9 | -3 | / | /
CC(=O)c1sc(NC(=O)CCS(=O)(=O)c2ccc(C)cc2)nc1C | -7 | 4 | 5 | 1 | / | /
COc1ccc(S(=O)(=O)N(C)CC(=O)Nc2cccc(C(C)=O)c2)cc1 | 0 | 1 | 1 | 2 | / | /
O=C(Nc1ccccc1)C1C2CCC3C(CCC21)C3(Cl)Cl (stereo not drawn) | 8 | 7 | 11* | 3 | 0 | -1
CC(C)NC(=O)C1(C)Cc2c(-c3ccc(C(N)=O)cc3)ccnc2O1 (stereo not drawn) | 12* | -5 | 1 | -3 | -7 | -2
CCc1c(C)sc(NC(=O)Cc2ccccc2OC)c1C(=O)N1CCOCC1 | -7 | 0 | -5 | 2 | / | /
Clc1ccc(-c2cc(CN3CCOCC3)no2)cc1 | 3 | 4 | 3 | 9 | / | /
CCN=C1SC(CC(=O)NCCc2ccc(OC)c(OC)c2)C(=O)N1CC (stereo not drawn) | 2 | 4 | -3 | -2 | / | /
CCN(C(=O)COC(=O)/C=C/c1ccc2c(c1)OCO2)c1c(N)n(Cc2ccccc2)c(=O)[nH]c1=O | -16 | -4 | -11 | 2 | / | /
CCn1c2ccccc2c2cc(NC(=O)CSc3nnc(-c4cccc(F)c4)o3)ccc21 | 8 | -3 | 13* | -3 | -17 | -18
COc1ccc(COc2cccnc2N)cc1 | -5 | 0 | -1 | -1 | / | /
S=c1[nH]nc(-c2ccco2)n1/N=C/c1ccccc1Cl | -2 | 5 | 0 | 0 | / | /
Cc1ccc(NC(=O)CN(C)C(=O)COc2ncnc3ccc(Br)cc23)cc1 | -7 | -5 | -1 | -2 | / | /
O=C(CNC(=S)N(Cc1ccccc1)Cc1cccnc1)NC1CCCCC1 | 1 | -2 | 2 | 2 | / | /
Cc1ccc(S(=O)(=O)N2CCC(C(=O)Nc3nnc(C4CCCC4)s3)CC2)cc1 | 7 | 0 | 15* | 1 | -2 | -1

High-throughput results from PubChem.
